According to PubChem BioAssay (NCATS):
Inconclusive results are not listed. The source made the active and inactive calls. Unless noted, calls come from the whole dose curve; as a rule, active = well fitted curve in the direction sought with a large enough effect; inconclusive = small, poorly fitted or top-dose-only effect, or another doubt; inactive = no such curve, though single readings can be large; an effect the other way counts as inactive or inconclusive.

Assays:
[1] = qHTS profiling of the MIPE4 collection as inhibitors of Plasmodium falciparum (DD2) proliferation (AID 743345; call rule not given here); conditions: P. falciparum Dd2 in erythrocytes, SYBR Green DNA, 72 h; at 28.5 µM (top of the series) unless noted
Outline: (§1)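 Parasite DNA was quantified by SYBR Green I fluorescence (ex 485, em 535 nm) after overnight lysis in saponin/Triton buffer at room temperature. Cultures at 0.3% parasitemia and 2.5% hematocrit were first exposed to compound for 72 h at 37 C; signals were normalised to artemisinin (0.29 uM) and vehicle wells.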

[2] = qHTS profiling of the MIPE4 collection as inhibitors of Plasmodium falciparum (DD2) proliferation (Rep 2) (AID 743346; call rule not given here); conditions: P. falciparum Dd2 in erythrocytes, SYBR Green DNA, 72 h; at 28.5 µM (top of the series) unless noted
Outline: as §1

[3] = qHTS profiling of the MIPE4 collection as inhibitors of Plasmodium falciparum (HB3) proliferation (AID 743347; call rule not given here;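 note: plate controls were DMSO vehicle wells for no effect and artemisinin wells for full effect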); conditions: P. falciparum HB3 in erythrocytes, SYBR Green DNA, 72 h; at 28.5 µM (top of the series) unless noted
Outline: as §1

[4] = High-throughput drug toxicity screening in the BPDCN cell line Cal-1 (AID 1224825; call rule not given here); conditions: Cal-1 BPDCN cell viability, qHTS; at 45.8 µM (top of the series) unless noted
Outline: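 CellTiter-Glo luminescence after 48 h compound exposure; percent activity scaled with DMSO as 100% and bortezomib (9.2 uM final) as 0%. Cal-1 cells seeded at 500/well in RPMI, 10% FBS, no phenol red.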

[5] = qHTS assay for measurement of the activity of small molecule inhibitors on Zika virus induced Caspase-3 activity in human astrocytoma cells (AID 1224859); note: potency is the fitted concentration of half-maximal effect
Outline: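 In SNB-19 cells plated at 250 cells/well and grown 16-20 h, compounds were applied 1 h before ZIKV (2 FFU/cell). Six hours later caspase-3/7 luminescence was recorded.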

[6] = qHTS Screen of the MIPE 4.0 Collection Against Ewings Sarcoma (EW8) (AID 1259255); note: nearly all actives have a fitted effect of over 35% in size; note: potency is the fitted concentration of half-maximal effect;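 for viability: 100% = DMSO-treated cells and 0% = medium-only wells without cells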
Outline: (§2)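 Viability screen: 48 h incubation at 37C, 95% humidity, 5% CO2 with serially titrated compound, followed by CellTiter-Glo readout.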

[7] = qHTS Screen of the MIPE 4.0 Collection Against Ewings Sarcoma (TC32) (AID 1259256); note: nearly all actives have a fitted effect of over 45% in size; note: potency is the fitted concentration of half-maximal effect
Outline: as §2

[8] = P-glycoprotein substrates identified in KB-8-5-11 adenocarcinoma cell line, qHTS therapeutic library screen (AID 1346987); note: nearly all actives have a fitted effect of over 65% in size; note: potency is the fitted concentration of half-maximal effect
Outline: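 Human cervical adenocarcinoma KB-8-5-11 cells, selected in colchicine to over-express P-gp and assayed without it, were exposed for 72 h to titrated compounds. An ATP-based luminescent viability signal gave AC50.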

[9] = qHTS profiling of the MIPE4 collection as inhibitors of Plasmodium falciparum (3D7) proliferation (AID 743344; call rule not given here;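 note: scaled between DMSO vehicle wells and 0.29 µM artemisinin as full inhibition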); conditions: P. falciparum 3D7 in erythrocytes, SYBR Green DNA fluorescence, 72 h; at 28.5 µM (top of the series) unless noted
Outline: as §1

[10] = qHTS assay for measurement of the activity of small molecule inhibitors on Zika virus induced Caspase-3 activity in human iPSC derived neural progenitor cells (hNPCs) (AID 1224857); note: % of control where 0% means no effect; nearly all actives have a fitted effect of over 65% in size
Outline: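 Caspase-3/7 induction by a 6-hour ZIKV infection was quantified with a luminescent Caspase-Glo 3/7 reagent incubated 30 minutes at room temperature. Compounds were preincubated with hNPCs for 1 hour; inhibition was calculated against uninfected and infected control wells.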

[11] = qHTS Screen of the MIPE 4.0 Collection Against Ewings Sarcoma (TC71) (AID 1259253); note: nearly all actives have a fitted effect of over 40% in size; note: potency is the fitted concentration of half-maximal effect
Outline: as §2

[12] = P-glycoprotein substrates identified in KB-3-1 adenocarcinoma cell line, qHTS therapeutic library screen (AID 1346986);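 note: potency is the fitted concentration of half-maximal effect; potency is for cytotoxicity meaning loss of cell viability; nearly all actives have a fitted effect of over 60% in size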
Outline: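 Viability by CellTiter-Glo after 72 h compound exposure at 37 degree C, 5% CO2. Cytotoxic call: curve class -1.1 to -2.4, maximum response >50%, AC50 < 10 uM, compared across KB-3-1 and P-gp-overexpressing KB-8-5-11.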

[13] = qHTS Screen of the MIPE 4.0 Collection Against Ewings Sarcoma (RDES) (AID 1259252);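 note: 100% = DMSO-treated cells and 0% = medium-only wells without cells; nearly all actives have a fitted effect of over 35% in size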
Outline: as §2

Compound	parasite growth remaining, % of DMSO control (lower = more inhibition) [1] [%]	parasite growth, % of control (lower = inhibition) [2] [%]	growth, % of control [3] [%]	viability (% of control) [4] [%]	Potency [5]	Potency [6]	Potency [7]	Potency [8]	parasite growth, % of DMSO control [9] [%]	Potency [10]	Potency [11]	Potency [12]	Potency [13]
Cc1c(NC(=O)c2ccc(C(C)(C)C)cc2)cccc1-c1cn(C)c(=O)c(Nc2ccc(C(=O)N3CCOCC3)cc2)n1	6.89	10.1	5.53	42.2	11.8 µM (active)	20.9 µM (active)	20.9 µM (active)	inactive					
NC(=O)c1cnc(-c2ccc(C3(N)CCC3)cc2)c(-c2ccccc2)c1	65.3	30	75.7		inactive			inactive	55.3	inactive	inactive	16.4 µM (active)	
CCC(=O)O[C@]1(C(=O)CO)CC[C@H]2[C@@H]3CCC4=CC(=O)CC[C@]4(C)[C@@H]3CC[C@@]21C	93.6	38.1		81.8	inactive	inactive	inactive	inactive		inactive			
CO[C@H]1C(=O)[C@]2(C)[C@@H](OC)C[C@H]3OC[C@@]3(OC(C)=O)[C@H]2[C@H](OC(=O)c2ccccc2)[C@]2(O)C[C@H](OC(=O)[C@H](O)[C@@H](NC(=O)OC(C)(C)C)c3ccccc3)C(C)=C1C2(C)C	13.7	21.2	3.01	13	inactive	inactive	inactive	0.001 µM (active)	4.99		inactive		inactive
COc1ccc2cccc(CCNC(C)=O)c2c1	101	72.6	41	132	inactive	inactive	inactive	inactive	56.4	inactive			
Cc1ccc(C(C)(O)c2nc3ccccc3s2)c(C)c1 (stereo not drawn)	90.2	88.7		6.97	inactive			inactive	61.8	inactive			
COc1cc(NC(=O)c2ccc(-c3ccc(Cl)cc3)o2)cc(OC)c1		99.4	94.4	6.59	inactive			inactive	97.8	inactive			
C[C@]12CC[C@@H]3c4ccc(O)cc4C[C@@H](CCCCCCCCCS(=O)CCCC(F)(F)C(F)(F)F)[C@H]3[C@H]1CC[C@H]2O (stereo partly drawn)	8.45	10.8	3.95	108	inactive		inactive	inactive	5.44	inactive	14.8 µM (active)		
O=C(NOCC(O)CO)c1cc(Br)c(F)c(F)c1Nc1ccc(I)cc1F (stereo not drawn)	87.4	100	77.4	57.3	inactive			inactive	89.4	inactive			
